40 compounds from PubChem BioAssay (NCATS) can be followed below.

Results filed as inconclusive are left out. Entries that show only a call come without a potency. Active and inactive are the calls of the source. Calls come from the whole dose curve; as a rule, active = well fitted inhibition curve with a large enough effect; inconclusive = small, poorly fitted or top-dose-only effect; inactive = no such curve, though single readings can be large or run the other way.
Potency is the fitted concentration of half-maximal effect.

In this assay the test system is Zika virus NS2B-NS3 protease (linked construct). The assay can be described thus: Primary screen NINDS Rhodamine qHTS for Zika virus inhibitors (AID 1347160). Note: nearly all actives have a fitted effect of over 55% in size. To be noted: purified NS2B-NS3 protease, Rhodamine110 substrate fluorescence; series mostly up to 57.1 µM. The essentials:
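Aprotinin served as in-plate control. Conditions: 25 nM linked NS2B-NS3, pH 8.0 Tris buffer, titrated compounds, 15 min preincubation and 15 min reaction with 1.5 microM Rhod110 substrate at room temperature.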
For the compound `C=C1/C(=C/C=C2\CCC[C@@]3(C)C2CCC3[C@H](C)/C=C/[C@@H](O)C2CC2)C[C@@H](O)C[C@@H]1O` (stereo not given in full), the Potency result is “inactive”.

Take `CC(=O)OC1CC(C)C2(CCC3(CC(=O)OC3O)O2)C2(C)CCCC(C)(C)C12` (stereo not given): the Potency result was “inactive”.

With `C=C1/C(=C/C=C2\CCC[C@]3(C)[C@@H]([C@@H](C)OCCC(O)(CC)CC)CC[C@@H]23)C[C@@H](O)C[C@@H]1O`, the Potency result is “inactive”.

For the compound `CN(C)CC#CCCC(=O)C(O)(c1ccccc1)C1CCC1` (stereo not given), the Potency result is “inactive”.

Regarding `C[C@@H](NC(=O)[C@H](O)c1cc(F)cc(F)c1)C(=O)N[C@@H]1C(=O)N(C)c2ccccc2-c2ccccc21`, the Potency entry was “inactive”.

`CC(/C=C/C(=O)NO)=C\[C@@H](C)C(=O)c1ccc(N(C)C)cc1`: the Potency result is “inactive”.

Turning to `COc1cc2c(cc1OC(C)C)[C@H](c1ccc(Cl)cc1)N(c1ccc(N(C)CC3CCC(N4CCN(C)C(=O)C4)CC3)cc1)C(=O)C2` (stereo not given in full), the Potency entry was “inactive”.

Consider `COC(=O)c1cc(Br)cnc1N1CCC(NC2CCCCC2)C(O)C1` (stereo not given), for which the Potency entry was “inactive”.

`CCC(C(C)O)n1ncn(-c2ccc(N3CCN(c4ccc(OCC5COC(Cn6cncn6)(c6ccc(F)cc6F)C5)cc4)CC3)cc2)c1=O` (stereo not given): the Potency result was “inactive”.

As for `CS(=O)(=O)Nc1ccc2oc3c(OC(F)F)ccc(C(=O)Nc4c(Cl)cncc4Cl)c3c2c1`, the Potency entry was “inactive”.

In the case of `C=C(C)C(=O)OC1CC(CO)CCC/C(CO)=C/C2OC(=O)C(=C)C21` (stereo not given), the Potency entry is “inactive”.

For `C=C1[C@@H](OC(C)=O)CC[C@@]2(C)[C@@H](OC(C)=O)[C@H](OC(C)=O)C3=C(C)C[C@H](OC(=O)C(C)CC)[C@@H]([C@@H](OC(C)=O)[C@H]12)C3(C)C` (stereo not given in full), the Potency entry is “inactive”.

Turning to `CNc1ccc([N+](=O)[O-])c(Nc2ccc3[nH]ncc3c2)n1`, the Potency result was “inactive”.

As to `C[C@@H](Nc1ncnc2[nH]c(-c3ccc(O)cc3)cc12)c1ccccc1`, the Potency result is “inactive”.

For `CCS(=O)c1nc(-c2cccc(OCc3ccccc3)c2)cc(C(F)(F)F)n1` (stereo not given), the Potency result is “inactive”.

For `CC[C@@H](C)Nc1cc(C(=O)NC2CC3CCC(C2)N3c2ccc(C(=O)C3CC3)cn2)c(C)cc1C(N)=O` (stereo not given in full), the Potency entry is “inactive”.

`CCN(CC)C(=O)c1ccc(Nc2nc(OCC3CCCCC3)c3[nH]cnc3n2)cc1`: the Potency entry is “inactive”.

For the compound `CCCCOc1ccc(S(=O)(=O)n2c(C)nc3ccccc32)cc1`, the Potency result was “inactive”.

For `COc1cc(O)c2c(c1)/C=C/C[C@H](O)[C@H](O)C(=O)/C=C\C[C@H](C)OC2=O`, the Potency result is “inactive”.

For `C/C=C(\C)[C@@H]1C(C)=C[C@@H]2[C@H]([C@@H]1/C=C/C=C/C(=O)O)[C@@H](C)CC[C@@H]2O`, the Potency result is “inactive”.

With `CC(=O)OC1C(OC(=O)c2ccccc2)C2C(C)(C)CCC(OC(C)=O)C2(C)C23CCC(C)(C2)C(=O)CC13` (stereo not given), the Potency result was “inactive”.

For `O=C(NCCN1CCN(c2cccc3ccc(O)cc23)CC1)c1ccc(F)cc1`, the Potency result was “inactive”.

Take `NC(N)=N/N=C/c1ccccc1Cl`: the Potency result is “inactive”.

Take `Cc1nnc(C[C@@H]2C=C(c3ccc(Cl)cc3)c3ccccc3-n3c(C)nnc32)o1`: the Potency entry is “inactive”.

With `CN(C)C(=O)COC(=O)c1cc(-c2ccc(C3CCNCC3)cc2)c2ccc(-c3ccc(C(F)(F)F)cc3)cc2c1`, the Potency result was “inactive”.

With `CC(=O)OCC(=O)[C@@]12O[C@@H]1C[C@H]1[C@@H]3CC=C4C[C@@H](O)CC[C@]4(C)[C@H]3CC[C@@]12C`, the Potency entry was “inactive”.

For the compound `C/C=C/[C@@H]1C=C[C@@H]2C[C@H](C)CC[C@H]2[C@]1(C)/C(O)=C1/C(=O)[C@@H](CO)N(C)C1=O`, the Potency entry was “inactive”.

Take `CCCc1cc(C)n(C)c(=O)c1CN(C)C(=O)c1cc(-c2ccc(N3CCN(C(C)C)CC3)nc2)cc2c1cnn2C(C)C`: the Potency result was “inactive”.

With `C/C=C(/C)C(=O)OC1CC(C)(C)CC2C3=CCC4C5(C)CCC(O[C@@H]6O[C@H](C(=O)O)[C@@H](O)[C@H](O)[C@H]6O[C@@H]6O[C@H](CO)[C@H](O)[C@H](O[C@@H]7OC[C@H](O)[C@H](O)[C@H]7O[C@@H]7O[C@H](CO)[C@@H](O)[C@H](O)[C@H]7O)[C@H]6O)C(C)(C)C5CCC4(C)C3(C)C(O)C(O)C12CO` (stereo not given in full), the outcome is “inactive [at 10.7 µM]”.

For the compound `CCC/C=C/C(=O)O[C@H]1CC(C)(C)CC2[C@@]13[C@H](O)C[C@]1(C)[C@@]2(CCC2[C@@]4(C)CC[C@H](O[C@@H]5O[C@H](C(=O)O)[C@@H](O)[C@H](O[C@@H]6O[C@H](CO)[C@H](O)[C@H](O)[C@H]6O[C@@H]6O[C@@H](C)[C@H](O)[C@@H](O)[C@H]6O[C@@H]6OC[C@](O)(CO)[C@H]6O)[C@H]5O[C@@H]5O[C@H](CO)[C@H](O)[C@H](O)[C@H]5O)C(C)(C)C4CC[C@]21C)O[C@H]3O` (stereo not given in full), the activity change, negative = inhibition was -24.8% [at 10.7 µM] (inactive).

On to `CC1CCC/C=C/C(=O)c2c(O)cc(O)cc2CC(=O)O1` (stereo not given), for which the Potency result is “inactive”.

As to `CCc1ccc(-c2nc(CSCC(=O)NCCc3ccccc3)c(C)o2)cc1`, the Potency result was “inactive”.

Regarding `CNCCC(c1cccs1)c1ccc(O)c2ccccc12` (stereo not given), the Potency entry was “inactive”.

For `CCOC(=O)c1ccc(OCCC2CCN(c3ccc(C)nn3)CC2)cc1`, the Potency entry was “inactive”.

As for `NS(=O)(=O)Nc1ncnc(OCCOc2ncc(Br)cn2)c1-c1ccc(Br)cc1`, the Potency entry is “inactive”.

Regarding `CC(C)(Cc1ccccc1)NCC(O)c1ccc(O)c(NS(C)(=O)=O)c1` (stereo not given), the Potency entry is “inactive”.

As for `COc1cc(C(=O)NC(=S)Nc2cccc(NC(=O)c3ccccc3)c2)cc(OC)c1OC`, the Potency entry was “inactive”.

For `CCC(C)/C=C(C)/C=C/C1=CC2=C(Cl)C(=O)C(C)(OC(C)=O)C(=O)C2(O)C(OC)O1` (stereo not given), the Potency was 11.2 µM (active).

As for `Cn1cc(-c2ccc(S(=O)(=O)n3ccc(/C=C/C(=O)Nc4ccccc4N)c3)cc2)cn1`, the Potency entry is “inactive”.

For `CN(C)CCOC(C)(c1ccccc1)c1ccc(Cl)cc1` (stereo not given), the Potency result is “inactive”.
